Source: PubChem BioAssay (Tox21)
Inconclusive results are not listed. Unmarked numbers belong to inactive results. Activity calls are given as the source filed them. The call rests on the fitted dose curve; in most records, active means well fitted cell-killing curve with a large enough effect in the repeat runs; inconclusive means weak or mixed curves; inactive means flat fitted curve, though single readings scatter.

Experiment: qHTS assay to identify small molecule antagonists of the estrogen receptor beta (ER-beta) signaling pathway - cell viability counter screen (AID 1259382); further: nearly all actives have a fitted effect of over 55% in size
Settings: ER-beta-UAS-bla HEK293T viability, CellTiter-Glo luminescence, 16 h; series mostly up to 92.4 µM; activity change, negative = cytotoxicity: at the top concentration
Description: U.S. Tox21 Program National Center for Advancing Translational Sciences [NCATS] NIH Chemical Genomics Center [NCGC] U.S. Environmental Protection Agency [EPA] National Institutes of Environmental Health Sciences [NIEHS] National Toxicology Program [NTP] U.S. Food and Drug Administration [FDA] Tox21 Assay Overview: Estrogen receptor (ER), a nuclear hormone receptor, plays an important role in development, metabolic homeostasis and reproduction. Two subtypes of ER, ER-alpha and ER-beta, have similar expression patterns with some uniqueness in both types. Endocrine disrupting chemicals (EDCs) and their interactions with steroid hormone receptors like ER causes disruption of normal endocrine function. To identify the compounds that inhibit ER signaling, an ER-beta-UAS-bla GripTite cell line (Life Technologies, Madison, WI, USA) containing a beta-lactamase reporter gene under the control of an UAS response element was used to screen Tox21 10K compound library. The cytotoxicity of the Tox21 compound library against the ER-beta-bla cell line was tested in parallel by measuring the cell viability using CellTiter-Glo assay in the same wells.
Tox21 Assay Protocol Summary: ER-beta-UAS-bla HEK293T cells were dispensed at 2,000 cells/4 uL of assay medium containing 2% charcoal stripped FBS per well into black wall/clear-bottom 1536-well plates using a Multidrop Combi (ThermoFisher Scientific, Waltham, MA) dispenser. After the assay plates were incubated at a 37C and 5% CO2 for 6 hr, 23 nL of compounds dissolved in DMSO, positive controls or DMSO only was transferred to the assay plate by a Pintool station (Kalypsys, San Diego, CA), followed by addition of 1 uL (1nM as final concentration) of 17-beta-estradiol (E2) in assay medium using a Flying Reagent Dispenser (FRD, Aurora Discovery, San Diego, CA). The plates were incubated at 37C and 5% CO2 for 16 hr. Then 1 uL of LiveBLAzer B/G FRET substrate was added using a Flying Reagent Dispenser, the plates were incubated at room temperature for 2 hours, and fluorescence intensity was measured by an Envision plate reader (PerkinElmer, Shelton, CT). For cell viability readout that measures cytotoxicity, 4 uL/well of CellTiter-Glo reagent was added into the assay plates using a FRD. After 30 min incubation at room temperature, the luminescence intensity in the plates was measured using a ViewLux (PerkinElmer) plate reader.
On the % scale 0 is the no-effect control and ±100 the full control effect; potency means the concentration at half of the fitted maximal effect.

Structure (SMILES) | activity change, negative = cytotoxicity | Potency
CCOCCOC(C)=O | 12.6% | –
CCCCCCCCCCCCCC[P+](CCCCCC)(CCCCCC)CCCCCC (tested in a mixture with another compound) | – | 27.3 µM (active)
C=COCCCl | 2.04% | –
COc1ccc(OC)c(CC(C)N)c1 (stereo not given) | 1.35% | –
c1ccc(OCC2CO2)cc1 (stereo not given) | 1.19% | –
CN(C)CCc1c[nH]c2ccc(O)cc12 | -11.4% | –
N#CC(Cl)Cl | 19.8% | –
Cn1[nH]nnc1=S | 12.9% | –
N#Cc1ccccc1N | 0% | –
C=CC(=O)N(C)C | 25.3% | –
[Cl][Sb]([Cl])[Cl] | 7.26% | –
Oc1ccc(C2(c3ccc(O)cc3)CCCCC2)cc1 | – | 57.9 µM (active)
CN(C)CCc1c[nH]c2cccc(O)c12 | 5.71% | –
N#CCc1ccc(Cl)cc1 | 0% | –
CCCN(CCC)c1c([N+](=O)[O-])cc(S(N)(=O)=O)cc1[N+](=O)[O-] | – | 54.9 µM (active)
CCCCCCCCCCBr | 1.66% | –
Clc1ccc(Oc2ccccc2)cc1 | 0% | –
CCC[CH2][Sn]([CH2]CCC)([CH2]CCC)[O]C(=O)c1ccccc1 | – | 1.93 µM (active)
Clc1ccc(C(c2ccccc2Cl)C(Cl)(Cl)Cl)cc1 (stereo not given) | -10.7% [at 42.5 µM] | –
C[C@]12Cc3nonc3C[C@@H]1CC[C@@H]1[C@@H]2CC[C@@]2(C)[C@H]1CC[C@]2(C)O | – | 29.8 µM (active)

Structure (SMILES) | activity change, negative = cytotoxicity | Potency
Oc1ccccc1Br | 3.22% | –
CCC(C)c1cc([N+](=O)[O-])cc([N+](=O)[O-])c1OC(=O)C=C(C)C (stereo not given) | 0.0155% | –
COP(=O)(OC)SCn1c(=O)oc2cc(Cl)cnc21 | -20.3% | –
CCCCCCCCCC[N+](C)(C)CCCCCCCCCC | – | 17.2 µM (active)
C[C@@H]1O[C@@H](O[C@@H]2C=C3CC[C@@H]4[C@H](CC[C@]5(C)[C@@H](c6ccc(=O)oc6)CC[C@]45O)[C@@]3(C)CC2)[C@H](O)[C@H](O)[C@H]1O | – | 0.0094 µM (active)
N#C/C=C/c1ccccc1 | 8.86% | –
Cc1cc(C)c(C2=C(OC(=O)CC(C)(C)C)C3(CCCC3)OC2=O)c(C)c1 | 10.6% | –
O=C(O)C1C2CCC(O2)C1C(=O)O (stereo not given) | – | inactive
COP(=S)(OC)Oc1cc(Cl)c(Br)cc1Cl | -0.445% | –
CCCCCCCCCCCCCCC(Br)C(=O)O (stereo not given) | -21.8% | –
ClC(Cl)=C(c1ccc(Cl)cc1)c1ccc(Cl)cc1 | – | inactive
CCS(=O)(=O)c1cccnc1S(=O)(=O)NC(=O)Nc1nc(OC)cc(OC)n1 | 2.13% | –
Oc1ccc(I)cc1 | 1.01% | –
O=[N+]([O-])c1ccc2ccc3cccc4ccc1c2c34 | -18.3% | –
C[C@@H](Oc1ccc(Cl)cc1Cl)C(=O)O | 4.66% | –
CC(O)C#N (stereo not given) | 8.36% | –
COCC(=O)N(c1c(C)cccc1C)[C@H](C)C(=O)OC | 3.32% | –
CC(C)C(=O)Cl | 6% | –
CC[C@H](C)[C@H]1O[C@]2(C=C[C@@H]1C)C[C@@H]1C[C@@H](C/C=C(\C)[C@@H](O[C@H]3C[C@H](OC)[C@@H](O[C@H]4C[C@H](OC)[C@@H](O)[C@H](C)O4)[C@H](C)O3)[C@@H](C)/C=C/C=C3\CO[C@@H]4[C@H](O)C(C)=C[C@@H](C(=O)O1)[C@]34O)O2 | – | 25.6 µM (active)
C[CH2][Hg][N]1C(=O)C2C(C1=O)C1(Cl)C(Cl)=C(Cl)C2(Cl)C1(Cl)Cl (stereo not given) | – | 11.6 µM (active)
